Measured values: PubChem BioAssay (NCI)
Compounds without any hit were thinned out: in the full panel of roughly 79,000, 15% have a hit. A number with no mark means an inactive call. Activity calls are given as the source filed them. Cut-off read from the data, not from the text of the source: active = growth inhibition above about 70%; inactive = the rest.

Experiments:
[1] = NCI Yeast Anticancer Drug Screen. Data for the rad50 strain (AID 155);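 note: 0% = growth of vehicle-only cultures of the same strain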; conditions: S. cerevisiae rad50 strain growth inhibition, stronger effect = higher value
How it was run: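 Genetically altered yeast (DNA repair pathway); compound treatment; growth inhibition vs vehicle ctrl.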

[2] = NCI Yeast Anticancer Drug Screen. Data for the mec2-1 strain (AID 157); conditions: S. cerevisiae mec2-1 strain, stronger effect = higher value
How it was run: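 Growth inhibition is read against vehicle-treated controls after compound exposure of the mec2-1 yeast strain, which is defective in DNA damage repair or cell cycle control.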

[3] = NCI Yeast Anticancer Drug Screen. Data for the sgs1 mgt1 strain (AID 161);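 note: 0% = growth of cultures given vehicle only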; conditions: S. cerevisiae sgs1 mgt1 strain, stronger effect = higher value
How it was run: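 Growth of a repair-deficient yeast mutant was monitored after compound treatment and expressed as inhibition relative to vehicle-treated cultures.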

[4] = NCI Yeast Anticancer Drug Screen. Data for the cln2 rad14 strain (AID 165);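 note: 0% = growth equal to vehicle treated cultures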; conditions: S. cerevisiae cln2 rad14 strain, stronger effect = higher value
How it was run: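 Growth inhibition, relative to vehicle-treated controls, is the read-out. The test organism is a yeast strain with defined genetic alterations, cln2 rad14.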

[5] = NCI Yeast Anticancer Drug Screen. Data for the bub3 strain (AID 167); conditions: S. cerevisiae bub3 mutant strain, stronger effect = higher value
How it was run: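 Yeast carrying a defined mutation is treated with each compound, and growth is compared with that of vehicle-exposed cells to give inhibition.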

[6] = NCI Yeast Anticancer Drug Screen. Data for the mlh1 rad18 strain (AID 175); conditions: S. cerevisiae mlh1 rad18 strain growth inhibition, stronger effect = higher value
How it was run: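 Cells of a genetically altered yeast strain, deficient in DNA damage repair, were treated with compound. Their growth was then compared with that of vehicle-treated cultures to give inhibition.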

[7] = at 5.0 µM (retest, dose inferred, filed as 0.5)
[8] = at 50.0 µM (retest, dose inferred, filed as 5.0)

Compound | growth inhibition [1, 7] | growth inhibition [1, 8] | growth inhibition ([1]; at 50.0 µM) | growth inhibition [2, 7] | growth inhibition [2, 8] | growth inhibition ([2]; at 50.0 µM) | growth inhibition [3, 7] | growth inhibition [3, 8] | growth inhibition ([3]; at 50.0 µM) | growth inhibition [4, 7] | growth inhibition [4, 8] | growth inhibition ([4]; at 50.0 µM) | growth inhibition [5, 7] | growth inhibition [5, 8] | growth inhibition ([5]; at 50.0 µM) | growth inhibition [6, 7] | growth inhibition [6, 8] | growth inhibition ([6]; at 50.0 µM)
C1CC[N-]CC1.C1CC[N-]CC1.N#CO.[Ag] | 99% (active) | 99% (active) | 99.2% (active) | 100% (active) | 99% (active) | 99.5% (active) | 100% (active) | 99% (active) | 99.4% (active) | 99% (active) | 99% (active) | 99% (active) | 99% (active) | 99% (active) | 99.6% (active) | 99% (active) | 99% (active) | 99.3% (active)
Cc1ccc(N=P(c2ccccc2)(c2ccccc2)c2ccccc2)cc1.[I][Hg][I] | 99% (active) | 99% (active) | 94.7% (active) | 100% (active) | 100% (active) | 99.7% (active) | 100% (active) | 99% (active) | 98.9% (active) | 99% (active) | 99% (active) | 99% (active) | 99% (active) | 98% (active) | 98.3% (active) | 99% (active) | 99% (active) | 99.3% (active)
CC[CH2][Sn]([F])([F])[CH2]CC | 20% | 94% (active) | 83% (active) | 12% | 97% (active) | 87.7% (active) | 11% | 94% (active) | 84.7% (active) | 17% | 91% (active) | 83.5% (active) | 14% | 96% (active) | 81.2% (active) | 13% | 95% (active) | 86.5% (active)
CC(=O)[CH-]C(=O)c1ccccc1.CC(=O)[CH-]C(=O)c1ccccc1.C[C@]12CCC(=O)C=C1CC[C@@H]1C2CC[C@@]2(C)C1CC[C@@H]2[O-].C[C@]12CCC(=O)C=C1CC[C@@H]1C2CC[C@@]2(C)C1CC[C@@H]2[O-].Cl.[Ti+4] (some centres not stated) | 41% | 78% (active) | 76.8% (active) | 35% | 84% (active) | 70.8% (active) | 39% | 85% (active) | 78.8% (active) | 26% | 48% | 50.9% | 37% | 86% (active) | 76.5% (active) | 47% | 84% (active) | 73.2% (active)
OC1CCCC[CH]1[Hg][Cl] (configuration not stated) | 99% (active) | 99% (active) | 99.3% (active) | 100% (active) | 100% (active) | 99.7% (active) | 100% (active) | 100% (active) | 49.2% | 99% (active) | 99% (active) | 99.3% (active) | 100% (active) | 100% (active) | 99.3% (active) | 100% (active) | 100% (active) | 99.5% (active)
COc1ccc2c3c(c4cc(OC)c(OC)cc4c2c1)C[C@H]1CCCCN1C3 | 99% (active) | 99% (active) | 92.6% (active) | 99% (active) | 100% (active) | 94.2% (active) | 99% (active) | 99% (active) | 93.8% (active) | 99% (active) | 99% (active) | 92.5% (active) | 99% (active) | 99% (active) | 93.2% (active) | 99% (active) | 99% (active) | 93% (active)
CCC/C=[CH]/[Hg][Cl] | 99% (active) | 99% (active) | 99.2% (active) | 100% (active) | 100% (active) | 99.5% (active) | 100% (active) | 99% (active) | 99.5% (active) | 97% (active) | 99% (active) | 99.3% (active) | 99% (active) | 99% (active) | 99.4% (active) | 100% (active) | 99% (active) | 99.4% (active)
[Cl][Hg][Cl].c1cnccn1 | 39% | 97% (active) | 92.2% (active) | 40% | 98% (active) | 93.8% (active) | 99% (active) | 99% (active) | 94.3% (active) | 80% (active) | 97% (active) | 93.2% (active) | 99% (active) | 99% (active) | 93.2% (active) | 32% | 99% (active) | 93% (active)
CC(CN1CCCCCCC1)C(C#N)(c1ccccc1)c1ccccc1 (configuration not stated) | 4% | 47% | 66.1% | 3% | 39% | 47.6% | 19% | 74% (active) | 67.5% | 6% | 46% | 84.1% (active) | 9% | 68% | 55.4% | 10% | 55% | 70.3% (active)
